Consider 40 compounds from PubChem BioAssay (NCI).

This is part of a sample that, as a whole, favours compounds with a hit. Of some 83,000 tested, about 20% had one in any assay.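 Activity criterion: percent growth below 10, measured after cells in 96-well plates were exposed to a single compound concentration for 48 hours.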 Unmarked numbers belong to inactive results. Calls of active or inactive are those of the source.

The test system of this assay is SR leukemia. The assay can be described thus: NCI-60 one-dose screen, 48 h (100 = growth as untreated, 0 = no growth, -100 = all killed). The conditions noted are these: 10 µM unless noted. How it is done: Growth inhibition of the SR human tumor cell line is measured as a screen for anti-cancer activity. Cells are grown in 96 well plates and exposed to the test compound for 48 hours. Compounds are tested at a single concentration, which is 10^-5 M for most compounds. The reported endpoint is percent growth (GI% or GIPRCNT), where numbers from 0 - 100% represent growth inhibition, and numbers from -100% - 0 represent cell death. For example, a value of 40 represents 60% growth inhibition. A value of 0 means no net growth occurred over the course of the experiment. A value of -40 indicates 40% of cells at the beginning of the experiment died by the end of the experiment. A value of -100 means all cells are dead at the end of the experiment.
NCI-60 Human Tumor Cell Lines Screen was performed using the standard one-dose NCI protocol, which is described in more detail at https://dtp.cancer.gov/discovery_development/nci-60/default.htm.
Compounds with GIPRCNT values below 10 were considered active. Activity score was based on GIPRCNT using the following formula: […]
Score is 0 for GIPRCNT values of 100 or above, 50 for GIPRCNT values of 0, and 100 for GIPRCNT values of -100.
Consider `O=c1c2c3c(sc2nc(N/N=C/c2ccc(Br)cc2)n1Cc1ccccc1)CCCC3`, for which the growth was 33.5%.
As for `Cc1cccc(Cc2cnc(NC(=O)c3ccc4nnsc4c3)s2)c1`, the figure is 95.2%.
For the compound `COc1cc(N=Nc2ccc(N)cc2)c(OC)cc1N=Nc1ccccc1.[Cl][Zn][Cl]`, the growth is 93.2%.
For `C=C1C(=O)O[C@H]2[C@H]1CC/C(COC(=O)C(=O)c1c[nH]c3ccccc13)=C\CC[C@@]1(C)O[C@@H]21` the value was 1.82% (active).
For `COc1ccc(-c2csc(C3=C(O)CN(CCCN4CCCC4=O)C3=N)n2)cc1OC` the value was 77.1%.
For `N[C@@H](CCCCNCC(=O)O)C(=O)O` the value was 99.3%; for `Cc1ccc2nc(NC(=O)CSc3nc(Nc4ccc([N+](=O)[O-])cc4)c(C#N)c(-c4ccccc4)n3)sc2c1`, 47.6%; for `COc1cc(/C=C/C(=O)c2c(C)nc3ccccc3c2C)ccc1OCCCN1CCN(C(=O)c2ccco2)CC1`, 64.8%.
With `Cc1cc(Cl)ccc1Nc1nc(C(F)(F)F)ccc1C(=O)N/N=C/c1ccc(N(C)C)cc1`, the growth was 17.4%.
As for `CC1=CN2C(=O)C3C4=C(CCCC4)SC3N=C2CN1c1c(C)cccc1C` (stereo not given), the figure is 41.8%.
As for `O=c1ssc(Cl)c1-c1ccccc1`, the figure is 124%.
As for `CN(C)c1ccc(/C=C/C(=O)c2cccc(Nc3nc(Nc4ccccc4)nc(Nc4ccccc4)n3)c2)cc1`, the figure is 77.4%; as for `COc1ccc(N2CCN(c3nc(-c4cc(OC)c(OC)c(OC)c4)nc4ccccc34)CC2)cc1`, 42.6%.
`O=[N+]([O-])c1ccc(OCCO)cc1`: the growth was 139%.
In the case of `CCCCn1c(=O)c2c(nc(NCCc3ccc(O)c(O)c3)n2CCC)n(CCCC)c1=O`, the growth was 35.9%.
In the case of `CC1(C)OC2C(CO[Si](C)(C)C(C)(C)C)OC(n3c(I)c(C#C[Si](C)(C)C)c(=O)[nH]c3=O)C2O1` (stereo not given), the growth is 63.6%.
For `Cc1ccc(Nc2nc(N)nc(CSCC(=O)NN)n2)cc1` the value was 87%.
As for `CC/C=C\C/C=C\C[C@H](O)C/C=C1/C(=O)C=C[C@@H]1C/C=C\CCCC(=O)O`, the figure is 6.21% (active).
As for `Cc1cc(NCc2cc(Nc3ccnc4cc(Cl)ccc34)ccc2F)nc(Cl)n1`, the figure is 12%.
On to `O=[N+]([O-])c1ccc(-c2cc(-c3ccc(Nc4nc(Nc5ccc(Cl)cc5)nc(Nc5ccc(Cl)cc5)n4)cc3)no2)cc1`, for which the growth is 14.5%.
As for `COc1cccc(-c2nn(-c3ccccc3)cc2-c2ccnc(NCCNC(=O)Nc3ccccc3)c2)c1`, the figure is -10.6% (active); as for `CCN(CC)CCN1CC(O)=C(c2nc(-c3ccc(Cl)cc3)cs2)C1=N`, -4.58% (active); as for `COc1ccc(-c2ccc3c(c2)sc2nc(-c4ccc(F)cc4)cn23)cc1`, 93.4%.
For `COc1cc2c(cc1-c1c(C)noc1C)ncc1nc(C3CCCCC3)n(C3CCC(OC(F)F)CC3)c12` (stereo not given) the value was 16.7%; for `C=CC(=O)Nc1cccc(Oc2nccc(Nc3nnc(C4CC4)s3)n2)c1`, 58.3%.
As for `COc1ccccc1CNCCCN1C(=O)c2ccc3c4c(ccc(c24)C1=O)C(=O)N(CCCNCCCCN)C3=O`, the figure is 5.25% (active).
In the case of `O=[N+]([O-])c1ccc(Sc2cccc[n+]2[O-])c2nonc12`, the growth was 1.31% (active).
As for `CC1(c2ccccc2)NC(=O)N(NC(=O)CSc2nc(-c3cccs3)nc3ccccc23)C1=O` (stereo not given), the figure is 67%; as for `O=C(NC(CSSCC(NC(=O)c1ccccc1)C(=O)O)C(=O)O)c1ccccc1` (stereo not given), 15.3%.
For `C#CCOc1nc(C)cc(C)c1C#N` the value was 91.8%; for `N/C(=N\c1nc2ccccc2s1)NC(=O)Nc1cccc(Cl)c1`, 14.8%; for `CN(C)c1ccc(-c2ccc3[nH]c(=O)nc(-c4ccccc4)c3c2)cn1`, 16.2%.
For `O=C1OC(c2nc3ccccc3s2)=C/C1=C\c1ccc(O)cc1` the value was 100%; for `CC(=O)c1ccc(NCC(=O)Nc2ccccn2)cc1`, 108%; for `O=C(COc1ccc(/C=C2\Oc3ccccc3C2=O)cc1)c1ccc(Cl)cc1`, 90.8%.
Regarding `CCCCCCCCn1ccc2cc(NC(=O)Cn3cc(CN4CCCC4)nn3)ccc21`, the growth is 19.2%.
As for `N=C1C(c2nc(-c3ccc(Br)cc3)cs2)=C(O)CN1Cc1cccnc1`, the figure is 55.1%; as for `S=C(Cc1ccc2c(c1)CCCC2)N1CCOCC1`, 94.7%; as for `Cc1nc2c(c(N3CCCc4ccccc43)n1)CCC2`, 2.73% (active).
Turning to `Nc1cc2c3c(cccc3c1)C(=O)N(CCN1CCCC1)C2=O`, the growth was -6.11% (active).
